# Screens from PubChem.
# C2C12 statin: suppression of simvastatin myotoxicity; C2C12 myotubes + simvastatin, ATP luminescence, 48 h; scaled: DMSO 0, geranylgeraniol control 100; rescue of ATP level, % at 7.49 µM; actives 0.78% (n = 330,000);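 active = mean ATP rescue above about 67%, or every replicate alone reaching that limit, limit read from the data, passing the limit was not always enough; inconclusive = no clear call, values can overlap the other calls; inactive = mean under the limit and some replicate under it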;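 also: myotubes were challenged with 10 µM simvastatin during compound exposure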
# MITF TRPM1 HTS: MITF TRPM1 promoter activation in melanoma cells | activation, % at 12.5 µM | actives 0.75% (n = 300,000) | SK-MEL-5 TRPM1-promoter luciferase, 24 h; % of positive control, neutral wells = 0 | AID 588334;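 active = mean activation of at least 80% with every replicate also reaching 80%; inconclusive = mean reaches 80% but some replicate falls short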;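 also: 0% = neutral control wells and 100% = parthenolide positive control wells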
# esBAF inh: blocks esBAF chromatin remodeling in mouse ES cells. actives 2% (n = 350,000). Bmi1-luciferase knock-in reporter, 24 h; 100% = twice the neutral-well signal. reporter increase, % at 12.5 µM; in the data active = activation above about 40%; inconclusive = no clear call, values can overlap the other calls;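 also: 0% = median of the plate's neutral control wells and 100% = double that signal; a rise in the Bmi1 reporter signal indicates esBAF inhibition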
# Wnt bcat act: activators of Wnt/beta-catenin signaling; Wnt/beta-catenin reporter cell assay, activator, plate reader; activation, % at 9.35 µM; actives 1.2% (n = 300,000); in the data active = activation above about 30%, passing the limit was not always enough; inconclusive = no clear call, values can overlap the other calls;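 also: 0% = neutral control wells and 100% = positive control wells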
# An asterisk follows results filed as active; u = inconclusive; x = not tested or not shown. The list is not random: actives were taken first. Their share in the collection is about 3%.
SMILES,C2C12 statin,MITF TRPM1 HTS,esBAF inh,Wnt bcat act
CC1(C)NC(=O)N(CC(O)COc2cccc(F)c2)C1=O (centres undefined),-13,2,-2,-2
Cc1ccc(S(=O)(=O)NNC(=O)c2snnc2C)cc1,128*,9,-3,0
Cc1ccc(S(=O)(=O)Nc2ccc3c(c2)CC(=O)N([C@H](C)CO)C[C@H](C)[C@H](CN(C)Cc2ccc(C(=O)O)cc2)O3)cc1,-34,x,1,x
COc1cccc(NC(=O)N[C@H]2CC[C@H](CC(=O)N3CCCCC3)O[C@H]2CO)c1,-7,x,-8,x
CCN(CC)CC(=O)n1c2c(c3ccccc31)CCCC2,124*,4,6,x
O=C(c1ccc(C(F)(F)F)cc1)C1CCCN(C(=O)Cn2cncn2)C1 (centres undefined),x,9,x,-2
Cc1cccc(C(=O)OCC(=O)c2ccc3c(c2)OCO3)c1O,4,119*,6,57*
Cc1noc(C)c1S(=O)(=O)Nc1ccc2c(c1)CC(=O)N([C@H](C)CO)C[C@H](C)[C@H](CN(C)C(=O)Nc1ccc(C(F)(F)F)cc1)O2,-3,x,-6,x
CN(C)/C=C1\N=C(c2cccnc2Oc2ccc(Cl)cc2)OC1=O,115*,-4,-5,-3
C[C@H](CO)N1C[C@H](C)[C@H](CN(C)CC2CCCCC2)Oc2ccc(NC(=O)C3CCCCC3)cc2CC1=O,-30,x,-4,x
COc1ccc(NC(=O)Nc2ccc3c(c2)C(=O)N([C@H](C)CO)C[C@H](C)[C@@H](CN(C)C(=O)CCCN(C)C)OCCCC[C@H](C)O3)cc1,x,x,0,x
C=CCn1c2ccccc2c(=O)c2cc(C#CC[C@@H](C)O)ccc21,-2,94*,52*,36*
CCOC(=O)c1sc(-c2ccc(F)cc2)cc1N,-55,98*,57*,x
O=C(C[C@@H]1CC[C@@H]2[C@H](COC[C@H](O)CN2C(=O)Nc2cc(Cl)cc(Cl)c2)O1)N1CCCCC1,-10,x,6,x
O=S(=O)(c1ccc(OCc2nc3ccccc3s2)c(Cl)c1)N1CCOCC1,29,66,86*,x
CO[C@@H]1CN(C)C(=O)c2cc(NS(=O)(=O)c3cn(C)cn3)ccc2OC[C@H](C)N(C)C[C@@H]1C,-13,x,2,x
COc1ccc(CC(=O)Nc2nc3ccccc3[nH]2)cc1,x,8,x,5
Cc1cccc(/C(N)=N/OC(=O)c2cccs2)c1,56,8,-39,58*
C[C@@H]1CN([C@H](C)CO)C(=O)c2cc(NC(=O)NC3CCCCC3)ccc2O[C@@H](C)CCCCO[C@H]1CN(C)Cc1ccc2c(c1)OCO2,x,x,-9,x
CN1C(=O)c2cc(NC(=O)C3CCOCC3)ccc2OC[C@@H]2O[C@H](CC(=O)O)CC[C@H]21,5,x,5,x
COc1ccccc1N/C=C1/Sc2cc(Cl)ccc2NC1=O,x,x,x,1
CN(C)C(=O)c1ccc(-c2cc(C(F)(F)F)nn2C)s1,x,x,x,33*
CCCn1c(C)cc(C(=O)CN2C(=O)c3ccccc3C2=O)c1C,x,8,x,43*
Cc1cc(-c2nnc(-c3cc4ccccc4oc3=O)o2)c(C)n1-c1ccccc1,-2,x,54*,x
CNc1ncc(C(=O)c2ccc(-c3ccccc3)cc2)s1,x,77,x,41*
SMILES,C2C12 statin,MITF TRPM1 HTS,esBAF inh,Wnt bcat act
CCSc1nsc(NC(=O)Nc2ccc(F)cc2F)n1,-21,62,16,x
O=C(/C=C/c1cccs1)Nc1ccc([N+](=O)[O-])cc1,x,68,x,31*
COc1cccc(-n2nnnc2SCC(=O)NCCc2ccccc2)c1,102*,10,5,x
COc1cccc(C(=O)Nc2ccccc2C(=O)N2CCCC2)c1,100*,10,-2,2
Cc1nc(-c2ccccc2)nc(Cl)c1Cl,2,-15,-4,-3
Cc1ccc(/C(N)=N/OC(=O)CSc2ccccc2)cc1,x,-5,x,u
COc1ccc2c(c1)Cc1sc(NC(C)=O)nc1-2,6,75,41*,x
Cc1ccnc(NC(=O)COc2ccc3c(c2)CCC3)c1,-1,42,53*,-19
O=C1Nc2ccccc2S/C1=C/NCc1ccccc1Cl,x,15,x,x
C[C@@H]1CCCCO[C@@H](CN(C)Cc2ccc(Cl)c(Cl)c2)[C@H](C)CN([C@@H](C)CO)C(=O)c2cc(NC(=O)Cc3ccccc3)ccc2O1,106*,x,0,x
O=C(COC(=O)c1ccc(O)cc1O)NC12CC3CC(CC(C3)C1)C2,2,50,u,18
CC(=O)Nc1ccc(NC(=S)NC(=O)/C=C/c2ccco2)cc1,4,x,-2,3
Cc1ccccc1NC(=O)c1cc(=O)c2ccccc2o1,14,x,3,x
Cc1noc(C(=O)Nc2ccc3c(c2)OCO3)c1Cl,0,55,51*,12
Cc1cccnc1NC(=S)NCCc1ccccc1,8,u,u,40*
O=C(Nc1nc2c(s1)CCCC2)c1ccc(Br)o1,112*,5,-14,x
Cc1cc(=O)n2[nH]cc(-c3ccccc3)c2n1,-7,0,4,-1
